In the library only some 6% were active in any assay of this set; here they are far more common.
D1 ag: human D1 receptor agonism; P21728; HEK293 T-REx D1 cells, calcium flux, agonist mode; activation, % at 2 µM; actives 1% (n = 360,000); AID 504660; in the data active = activation above about 30%; also: 0% is about no effect
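Agonism was scored from calcium flux recorded over 180 s (1 read/s) after pintool compound addition, following a 10-cycle baseline. Cells were inducible force-coupled HEK293 TREx D1, plated overnight at 30 C and loaded with no-wash calcium dye.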
D1 antag: antagonists of human D1 dopamine receptor; P21728; HEK293 TREx D1 cells, calcium flux, dopamine EC80; stronger effect = lower value; activity change, negative = inhibition, % at 10 µM; actives 3.2% (n = 360,000); AID 504652; in the data active = activity change below about -30%; also: % is scaled to controls: 0 for no effect and ±100 for the full control effect
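HEK293 T-REx cells expressing inducible, force-coupled D1 receptor; no-wash Ca dye, 30–90 min RT. Cmpd → 180 s read at 1 Hz → EC80 DA → 180 s read.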
Chronic BCR inh: inhibitors of chronic active B-cell receptor signaling. actives 0.05% (n = 340,000). ABC-DLBCL IkBa-CBG/CBR reporter, luminescence ratio, 4 h. Potency, µM (highest dose often 46.1 µM), for inactives: top-dose activity change, negative = inhibition, usual class: inhibitors. AID 493014; active = well fitted inhibition curve with a large enough effect in the signal ratio, with a control signal flat, not every such curve was filed as active; inconclusive = small, poorly fitted or top-dose-only effect, or effect the other way, or a change in a side signal; the % refers to the signal ratio;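 also: potency is read from the fitted curve at half-maximal effect; plate controls were basal doxycycline-induced cells for no effect and cells given 10 µM MG132 for full effect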
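TMD8 ABC-DLBCL cells carrying doxycycline-inducible green luciferase fused to IkappaBalpha plus unfused red luciferase were exposed to compounds (up to 46 uM) for 4 hrs at 37C. Activity came from the overlap-corrected green/red luminescence ratio.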
D1 potentiator: enhances dopamine response at the human D1 receptor; P21728; actives 0.036% (n = 360,000); HEK293 TREx D1 cells, calcium flux, dopamine EC20 potentiation; potentiation, % at 10 µM; in the data active = potentiation above about 30%; also: 0% is about no effect
D3 ag: agonists of human D3 dopamine receptor | max activation, % | D3R DiscoveRx beta-arrestin cells, luminescence, 90 min | actives 0.58% (n = 410,000) | AID 652048 | P35462; in the data active = max activation above about 30%; also: 0% is about no effect
Target sequence (P35462 whole entry, looked up): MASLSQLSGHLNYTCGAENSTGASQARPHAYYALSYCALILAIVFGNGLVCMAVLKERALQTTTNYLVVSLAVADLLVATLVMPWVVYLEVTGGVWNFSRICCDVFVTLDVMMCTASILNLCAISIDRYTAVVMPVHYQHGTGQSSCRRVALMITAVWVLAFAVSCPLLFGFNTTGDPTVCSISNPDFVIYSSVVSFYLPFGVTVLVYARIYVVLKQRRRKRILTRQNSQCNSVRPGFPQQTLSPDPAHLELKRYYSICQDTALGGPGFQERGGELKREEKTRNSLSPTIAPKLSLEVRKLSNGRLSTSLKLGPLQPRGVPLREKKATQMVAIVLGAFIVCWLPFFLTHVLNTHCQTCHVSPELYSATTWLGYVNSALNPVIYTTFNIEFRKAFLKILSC
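Agonist-mode cell screen: cells plated at 1500/well and incubated overnight at 37 °C, then exposed to library compounds for 90 min at 37 °C. Detection reagent was added for 30–60 min at room temperature, and luminescence was read.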
DRD3 antagonist: blocks the human D3 dopamine receptor; P35462; D3R cells, DiscoveRx beta-arrestin luminescence, antagonist mode; stronger effect = lower value; max response, negative = inhibition, %; actives 2.5% (n = 360,000); AID 652054; in the data active = max response below about -50%; inconclusive = no clear call, values can overlap the other calls; also: % is scaled to controls: 0 for no effect and ±100 for the full control effect
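Cells expressing the human receptor were seeded at 1500 cells/well, incubated overnight at 37 degrees C in 5% CO2, then exposed to library compounds with dopamine controls for 90 minutes at 37 degrees C before luminescent detection.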
Numbers without * were called inactive; ? = inconclusive; · = no result given.

SMILES | D1 ag | D1 antag | Chronic BCR inh | D1 potentiator | D3 ag | DRD3 antagonist
CN(C)CCCN(C(=O)c1ccco1)c1nc(-c2ccc(Cl)cc2)cs1 | 33* | -42* | ? | -6 | -17 | ?
CCC(C)NCCOc1ccc(Br)cc1 (stereo unspecified) | 5 | 10 | 12% | -5 | -5 | -68*
CCCN(C)C1CN(Cc2cn(Cc3ccc(C)cc3)nn2)S(=O)(=O)C1 (stereo unspecified) | · | · | · | · | -1 | 2
COC(=O)c1cc(=O)nc2scc(C)n12 | -1 | 24 | 1% | -1 | -5 | -17
CC(=O)C1=C(C)Nc2ncnn2C1c1cccc(OCc2ccccc2)c1 (stereo unspecified) | -3 | -31* | -8% | -10 | -2 | 20
Cc1ccc2nc(-c3ccc(F)cc3)c(CC3CCCCC3)n2c1 | · | · | · | · | -4 | 7
CCNC(=O)C(CCSC)NS(=O)(=O)c1ccc(C)cc1 (stereo unspecified) | 3 | -7 | 5% | 0 | -4 | 0
O=C(Nc1nc(-c2cc(F)ccc2F)cs1)c1cccc(N2C(=O)CCC2=O)c1 | 9 | -32* | ? | -5 | -5 | 8
CCC(Oc1ccccc1F)C(=O)N1CCC(c2nc3ccccc3s2)CC1 (stereo unspecified) | 36* | -18 | · | -2 | 10 | ·
CCN1C(=O)C(=O)c2cc(C)ccc21 | · | · | 0% | · | -21 | -26
COc1ccc(/C=N\NC(=O)CC(=O)Nc2cccc(Cl)c2)cc1OC | -1 | -51* | -10% | 0 | -1 | 10
CC(=O)Nc1ccc(NC(=O)Cn2cnc3c(cnn3C(C)(C)C)c2=O)cc1 | 1 | 6 | 2% | 4 | -6 | 19
CN(C)c1nc(N)nc(CSc2nnnn2-c2ccc(Cl)cc2)n1 | · | · | · | · | -11 | 0
O=C(Cn1ncc2ccsc2c1=O)N1CCN(c2ccc(F)cc2)CC1 | 1 | -3 | · | -4 | 6 | ·
Cc1ccccc1CCN1CCCC(CN(C)CC(C)(C)C)C1 (stereo unspecified) | -4 | -54* | ? | -4 | 1 | -5
COc1ccc(Cl)cc1NC(=O)CSc1nc(=O)n(Cc2ccco2)c2c1CCC2 | -1 | · | ? | 1 | 3 | ·
COc1ccc(C(=O)COC(=O)c2cc(-c3cccs3)nc3ccccc23)cc1 | 9 | -2 | · | 1 | 0 | ·
Cn1cnnc1SCC(=O)c1c(N)n(Cc2ccccc2)c(=O)n(C)c1=O | 0 | -60* | 2% | -7 | -4 | 7
Cc1onc(-c2c(F)cccc2Cl)c1C(=O)Nc1ccc(OC(C)C)cc1 | -2 | -23 | · | -2 | 7 | ·
Cc1ccc(S(=O)(=O)/N=C2/C=C(Sc3ncn[nH]3)C(=O)c3ccccc32)cc1 | 6 | 24 | ? | 4 | -22 | -104*
CCOC(=O)c1sc(=S)n(-c2cccc(C(F)(F)F)c2)c1SC | 7 | -32* | 5% | -1 | 1 | 1
CC(=O)Nc1ccc(NC(=O)Cn2cc3c(n2)CCCC3)cc1 | 1 | 8 | 1% | 3 | -10 | -11
COc1ccc(C(=O)C2CCCN(Cc3ccc(NC(C)=O)cc3)C2)cc1OC (stereo unspecified) | -2 | -33* | -7% | -6 | -8 | -20
COc1ccc(C(=O)Oc2c(Sc3ccccc3)c(C)nn2-c2ccccc2)c(OC)c1 | 19 | -4 | · | 1 | 1 | ·
CCN1C(=O)c2ccccc2S(=O)c2ccc(C(=O)N3CCN(c4cc(Cl)ccc4C)CC3)cc21 (stereo unspecified) | 4 | -16 | · | -5 | -8 | ·
SMILES | D1 ag | D1 antag | Chronic BCR inh | D1 potentiator | D3 ag | DRD3 antagonist
CC(C)=CCC[C@](C)(OC1OC(COC2OCC(O)C(O)C2O)C(O)C(O)C1O)C1CC[C@]2(C)C1C(O)CC1[C@@]3(C)CCC(O[C@@H]4O[C@H](CO)C(O)C(O)C4O[C@@H]4OC(CO)C(O)C(O)C4O)C(C)(C)C3CC[C@]12C (stereo partly specified) | · | · | 0% | · | 10 | 1
O=C(C1CCN(S(=O)(=O)c2cccc3nonc23)CC1)N1CCN(c2ccccc2F)CC1 | -1 | -37* | -14% | -2 | 5 | ·
CCn1nc(NS(=O)(=O)c2ccccc2)c2cc3ccc(C)cc3nc21 | 3 | 1 | ? | 6 | -5 | -63*
CCC(C)(C)NC(=O)c1ccc2c(c1)N(CC(=O)NC1CCCC1)C(=O)C(C)(C)O2 | 1 | 7 | 2% | -3 | -14 | -62*
COC(=O)c1ccc(CSc2nc3c([nH]c4ccccc43)c(=O)n2-c2cccc(OC)c2)o1 | 1 | -62* | · | -5 | 6 | ·
Cc1cc(N2C3CCC2CC(O)(c2ccc(F)cc2)C3)nc(-c2ccccc2)n1 (stereo unspecified) | 7 | -14 | ? | -3 | -23 | -60*
Cc1cccc2c1-c1sc(C(=O)Nc3cccnc3)cc1CO2 | 1 | -22 | ? | -19 | 4 | 7
Cc1cccc(C)c1NC(=O)C(NC=O)c1ccccc1Cl (stereo unspecified) | 1 | -83* | -8% | 2 | -3 | -20
O=C(Nc1cccc(C(F)(F)F)c1)c1cc(-c2ccc(Cl)cc2)on1 | 2 | -14 | · | -2 | -5 | ·
CC(NC(=O)C12CC3CC(CC(C3)C1)C2)c1ccc(F)cc1 (stereo unspecified) | -3 | -51* | 2% | 9 | -22 | -11
Cc1ccc(CN(C(=O)c2ccc(OCC(C)C)cc2)c2ccccn2)o1 | 18 | -5 | · | -1 | 4 | ·
COc1ccc(CCNC(=O)CS(=O)(=O)Cc2nc(-c3cccc(Cl)c3)oc2C)cc1OC | 1 | -3 | · | -3 | 2 | ·
Cc1ccc(NC(=O)Cn2c(=O)n(Cc3ccccc3)c(=O)c3c(C)c(C(=O)N(C)C)sc32)c(C)c1 | 2 | -4 | -2% | 2 | 3 | ·
Cc1ccc(NC2=C(C(=O)c3ccccc3)N(C)S(=O)(=O)c3ccccc32)cc1 | 1 | -5 | 27% | -1 | -7 | -60*
Cn1nc(-c2ccccc2)c2nc3ccccc3nc21 | 94* | 5 | ? | 4 | 1 | ?
N[C@H](CSCc1ccccc1)C(=O)Nc1ccc([N+](=O)[O-])cc1 | 7 | -33* | -2% | -7 | -9 | -30
Cc1ccc2[nH]c(=O)c(CN(CCCO)S(=O)(=O)c3cccc4nsnc34)cc2c1 | 1 | 25 | -5% | -5 | 9 | -145*
O=C1C=CC(=O)N1c1cccc(-c2ccccc2)c1 | 5 | -43* | ? | -10 | -26 | ?
CCOC(=O)c1c(NC(=O)/C=C/c2ccc(OCC)cc2)sc2c1CCCC2 | 2 | -10 | · | 4 | 5 | ·
CN1CCN(c2ccc(NC(=O)CSc3nnnn3-c3ccccc3Cl)cc2)CC1 | 12 | -83* | 14% | -10 | -8 | -13
CCOC(=O)c1sc(NS(=O)(=O)c2ccccc2)nc1C | 4 | -21 | 4% | -4 | -15 | -60*

Screening results as filed in PubChem BioAssay.
